In PubChem BioAssay (NCATS):
Results filed as inconclusive are left out. Unmarked numbers belong to inactive results. Calls of active or inactive are those of the source. The call rests on the fitted dose curve; in most records, active means well fitted inhibition curve with a large enough effect; inconclusive means small, poorly fitted or top-dose-only effect; inactive means flat fitted curve, though single readings scatter.

Experiment: qHTS to identify inhibitors of the type 1 interferon - major histocompatibility complex class I in skeletal muscle: primary screen against the NCATS Pharmaceutical Collection (AID 1347407)
Details: human skeletal muscle cells, IFN-b-induced MHC-I HiBiT luminescence, 24 h; series mostly up to 45.9 µM; activity change, negative = inhibition: at the top concentration
Text: Assay Submitter (PI): Travis B. Kinder Ph.D. & James Inglese Ph.D.
Assay Development and Screening Technology Laboratory (ADST)
National Center for Advancing Translational Sciences (NCATS), Rockville, MD
National Institute of Health (NIH), Bethesda, Maryland
Idiopathic inflammatory myopathies, collectively referred to as myositis, are a group of rare autoimmune diseases characterized by skeletal muscle inflammation, weakness, and usually accompanied by systemic pathologies of the skin, lungs, or vasculature. Current immunosuppressive therapies and glucocorticoids are often not curative and are accompanied by harsh side effects, especially in children with juvenile myositis. We initiated a drug repurposing and development program to identify more targeted, less toxic therapeutics to treat myositis. Although its cause is not known, muscle from a subset of patients have an abundance of the inflammatory type 1 interferon (IFN) and a down-stream product major histocompatibility complex class I (MHC class I), which are both thought to contribute to damage and weakness. We conducted quantitative high throughput screening on 6,576 compounds (4,679 unique) through a series of cell-based assays to identify those that inhibit the IFN-stimulated expression of MHC class I in muscle precursor cells (myoblasts). The compound identification and evaluation strategy utilized a primary screen with reporter-tagged MHC class I in genome-engineered myoblasts, ATP content counter screen for viability, HLA-ABC immunofluorescence secondary screen, and HLA-B RT-qPCR tertiary screen.
The primary screen utilized CRISPR/Cas9 genome-engineering of immortalized human myoblasts, C25cl48, where a pro-luminescent reporter HiBit was fused to the C-terminus of endogenous MHC class I allele HLA-B*08:01 (HLA-B HiBit myoblasts). HiBit is an 11 amino acid fragment of NanoLuc luminescent reporter (Promega Corporation), and when complexed to the larger LgBit fragment, the reconstituted enzyme produces light in the presence of furimazine substrate (Schwinn et al., 2018). Briefly, HLA-B HiBit myoblasts were plated into 1536-well plates, treated with 4.0 ng/ml human IFN-beta and 2,816 compounds from the NCATS Pharmaceutical Collection (NPC) that contains all drugs approved in the US, EU, and Japan (Huang et al., 2011) in an 8-point, 1:5 titration with a high final concentration of 46 uM. After 24 hrs of treatment, cells were assayed by Nano-Glo HiBiT Lytic Detection System (Promega) and luminescence measured by a ViewLux 1430 Ultra HTS (Perkin Elmer).
Huang R, Southall N, Wang Y, Yasgar A, Shinn P, Jadhav A, Nguyen D-T, Austin CP. 2011. The NCGC pharmaceutical collection: a comprehensive resource of clinically approved drugs enabling repurposing and chemical genomics. Sci Transl Med 3:80ps16. doi:10.1126/scitranslmed.3001862
Schwinn MK, Machleidt T, Zimmerman K, Eggers CT, Dixon AS, Hurst R, Hall MP, Encell LP, Binkowski BF, Wood K V. 2018. CRISPR-Mediated Tagging of Endogenous Proteins with a Luminescent Peptide. ACS Chem Biol 13:467-474. doi:10.1021/acschembio.7b00549
PROTOCOL TABLE (as described by Inglese et al., 2007)
SEQUENCE No. (e.g., 1, 2, 3, etc.); […] (e.g., Cells, Incubation, Reagent, etc.); VALUE; DESCRIPTION
1a; Cells; 5 uL; Use a Multidrop Combi (Thermo Scientific) to seed 350 cells/well into nine Greiner 1536 well white/solid bottom, high base, TC plates in 5 ul/well of iHSKM growth medium (GM) without dexamethasone into columns 1+2. Add metal lids with gas-exchange holes
1b; Cells; 5 uL; Use a Multidrop Combi (Thermo Scientific) to seed 350 cells/well into nine Greiner 1536 well white/solid bottom, high base, TC plates in 5 ul/well of iHSKM GM without dexamethasone + 4 ng/ml IFN-b into columns 3 - 48. Add metal lids with gas-exchange holes
2; Incubate; 1 hr; Incubate at 37 C, 5% CO2, 95% RH
[…]
On the % scale 0 is the no-effect control and ±100 the full control effect; potency means the concentration at half of the fitted maximal effect.

Structure (SMILES)	activity change, negative = inhibition	Potency
CN(C)CC[C@@H](c1ccc(Br)cc1)c1ccccn1	-9.18%	–
c1cnc(N2CCN(Cc3ccc4c(c3)OCO4)CC2)nc1	7.84%	–
Fc1ccc(C(c2ccc(F)cc2)N2CCN(C/C=C/c3ccccc3)CC2)cc1	-20.4%	–
O=C(CCNNC(=O)c1ccncc1)NCc1ccccc1	2.46%	–
N[C@@H](COP(=O)(O)O)C(=O)O	-23.4% [at 19 µM]	–
NS(=O)(=O)c1cc2c(cc1Cl)NC(C1CC3C=CC1C3)NS2(=O)=O (stereo not given)	-1.4%	–
OC(CCN1CCCCC1)(c1ccccc1)C1CCCCC1 (stereo not given)	-7.01%	–
Cc1nc2sccn2c(=O)c1CCN1CCC(=C(c2ccc(F)cc2)c2ccc(F)cc2)CC1	-2.97%	–
O=C1CC2(CCCC2)CC(=O)N1CCCCN1CCN(c2ncccn2)CC1	-7.33%	–
O=C(O)CCCCCCCC(=O)O	-0.0051%	–
CNC1(C)C2CCC(C2)C1(C)C (stereo not given)	2.98%	–
CO[C@@]1(NC(=O)CSCC#N)C(=O)N2C(C(=O)O)=C(CSc3nnnn3C)CS[C@@H]21	-13.2%	–
Cc1cccc(C)c1NC(=O)C(C)N (stereo not given)	-3.17%	–
CN(C)C(=O)Oc1cccc([N+](C)(C)C)c1	28.2%	–
CC(C)[N+](C)(CCOC(=O)C1c2ccccc2Oc2ccccc21)C(C)C	-3.7%	–
COCCc1ccc(OCC(O)CNC(C)C)cc1 (stereo not given)	-6.47%	–
NCCCNCCSP(=O)(O)O	3.17% [at 9.18 µM]	–
CN/C(=C\[N+](=O)[O-])NCCSCc1ccc(CN(C)C)o1	-2.43%	–
CCN(CC)CCNC(=O)c1ccc(NC(C)=O)cc1	-11.2%	–
CN=C(NC#N)NCCSCc1nc[nH]c1C	-4.07%	–

Structure (SMILES)	activity change, negative = inhibition	Potency
Nc1ncn([C@@H]2O[C@H](CO)[C@@H](O)[C@H]2O)c(=O)n1	-9.75%	–
Nc1c2c(nc3ccccc13)CCCC2O (stereo not given)	11%	–
CCN1CCC[C@H]1CNC(=O)c1c(O)c(Cl)cc(Cl)c1OC	-19.4%	–
C[C@]12CC[C@@H]3c4ccc(O)cc4C[C@@H](CCCCCCCCCS(=O)CCCC(F)(F)C(F)(F)F)[C@H]3[C@@H]1CC[C@@H]2O (stereo not given in full)	0.535%	–
Cc1ccc(Cl)c(Nc2ccccc2C(=O)O)c1Cl	-2.65%	–
CCNC(=O)N1CCN(CCCC(c2ccc(F)cc2)c2ccc(F)cc2)CC1	-24.5%	–
CCCCNc1c(C(=O)OCC)c(C)nc2c1cnn2CC	-8.33%	–
COc1ccc([C@@H]2Sc3ccccc3N(CCN(C)C)C(=O)[C@@H]2OC(C)=O)cc1	-0.484%	–
CC(C)COCC(CN(Cc1ccccc1)c1ccccc1)N1CCCC1 (stereo not given)	-22.1%	–
Nc1nc(N)c2nc(-c3ccccc3)c(N)nc2n1	-10%	–
CN(C)C/C=C(/c1ccc(Br)cc1)c1cccnc1	9.82%	–
NC/C=C/C(=O)O	-1.4%	–
CC(=O)OCC1=C(C(=O)O)N2C(=O)[C@@H](NC(=O)Cc3cccs3)[C@H]2SC1	0.552%	–
CC(C)(C)c1ccc(C(=O)CCCN2CCC(OC(c3ccccc3)c3ccccc3)CC2)cc1	-3.91%	–
C[C@]12CCC(=O)C=C1CC[C@@H]1[C@@H]2C(=O)C[C@@]2(C)[C@H]1CC[C@]2(O)C(=O)CO	17.5%	–
CCCN(CCC)C(=O)C(CCC(=O)O)NC(=O)c1ccccc1 (stereo not given)	5.53%	–
CC(=O)[C@@]1(O)CC[C@H]2[C@@H]3CCC4=CC(=O)CC[C@]4(C)[C@H]3CC[C@@]21C	-1.68%	–
NC(Cc1ccc(Cl)cc1)C(=O)O (stereo not given)	1.91% [at 0.727 µM]	–
CC(=O)[C@]1(O)Cc2c(O)c3c(c(O)c2[C@@H](O[C@H]2C[C@H](N)[C@H](O)[C@H](C)O2)C1)C(=O)c1ccccc1C3=O	–	5.28 µM (active)
CC(C)NCC(O)c1cc(O)cc(O)c1 (stereo not given)	-4.65%	–
